In PubChem BioAssay one finds composite z-score and z-score data, which are given here for 18 compounds.

Calls of active or inactive are those of the source.

The subject of assay [1] is Plasmodium falciparum Sir2 (PF13_0152, Sir2A). Nature of the assay: Plasmodium falciparum Sir2A binding compounds – biochemical, small-molecule microarray, 635 nm fluorescence, primary screen (AID 1098).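 Note: score merges spot fluorescence intensity with its signal-to-noise ratio.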 The following applies: fluorescence 635 nm, higher = more signal.
A short description of assay [2]: probe aDKK1 binding to arrayed compounds – biochemical, biotinylated probe, 635/667 nm fluorescence, primary screen (AID 1099).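 Note: score merges 667nm spot fluorescence with signal to noise across triplicate slides; reference of the scale not given here.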 The following applies: small-molecule microarray, higher = more signal.
Assay [3] can be described thus: probe aCHRDL2 binding to arrayed compounds – biochemical, biotinylated probe, 635/667 nm fluorescence, primary screen (AID 1100). Conditions: small-molecule microarray, higher = more signal.
A short description of assay [4]: change in splice reporter luminescence, either direction, cell-based, HEK293, spliceosome inhibition project, primary screen (AID 1101).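 Note: HEK293 cells carrying a splicing-competent luciferase reporter gene; test concentration not given here.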 Conditions: HEK293 splicing luciferase reporter, 24 h, higher = more signal, called active from +8 up or from −8 down. (In general: A reporter such as luciferase makes a cellular process visible.)
The target of assay [5] is Fibroblast growth factor 10 (Homo sapiens) (UniProt O15520). Nature of the assay: compounds binding fibroblast growth factor 10 – biochemical, small-molecule microarray, 635 nm fluorescence, primary screen (AID 1102). Conditions: FGF10 binding, fluorescence 635 nm, higher = more signal.
Chain of Fibroblast growth factor 10 (Homo sapiens) (O15520 whole entry, looked up): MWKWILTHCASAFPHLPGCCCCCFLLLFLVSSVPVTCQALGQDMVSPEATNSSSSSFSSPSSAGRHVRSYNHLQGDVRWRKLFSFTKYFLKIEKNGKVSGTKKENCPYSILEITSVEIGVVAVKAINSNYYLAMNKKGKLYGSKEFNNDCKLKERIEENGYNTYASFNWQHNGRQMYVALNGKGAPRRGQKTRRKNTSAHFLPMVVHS
Assay [6] concerns glycogen synthase kinase-3 (GSK3A per assay name; protocol says GSK3B). Nature of the assay: compounds binding glycogen synthase kinase-3 – biochemical, small-molecule microarray, 635 nm fluorescence, GSK3A, primary screen (AID 1103). Note: the record names both GSK3A and GSK3B. The following applies: fluorescence 635 nm, higher = more signal.
In assay [7] the target is Epidermal growth factor receptor (Homo sapiens) (UniProt P00533). Nature of the assay: compounds binding epidermal growth factor receptor – biochemical, small-molecule microarray, 635 nm fluorescence, primary screen (AID 1104).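 Note: score merges 667 nm emission intensity with spot signal to noise over triplicate slides.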 The following applies: EGFR binding, higher = more signal.
Chain of Epidermal growth factor receptor (Homo sapiens) (P00533 whole entry, looked up): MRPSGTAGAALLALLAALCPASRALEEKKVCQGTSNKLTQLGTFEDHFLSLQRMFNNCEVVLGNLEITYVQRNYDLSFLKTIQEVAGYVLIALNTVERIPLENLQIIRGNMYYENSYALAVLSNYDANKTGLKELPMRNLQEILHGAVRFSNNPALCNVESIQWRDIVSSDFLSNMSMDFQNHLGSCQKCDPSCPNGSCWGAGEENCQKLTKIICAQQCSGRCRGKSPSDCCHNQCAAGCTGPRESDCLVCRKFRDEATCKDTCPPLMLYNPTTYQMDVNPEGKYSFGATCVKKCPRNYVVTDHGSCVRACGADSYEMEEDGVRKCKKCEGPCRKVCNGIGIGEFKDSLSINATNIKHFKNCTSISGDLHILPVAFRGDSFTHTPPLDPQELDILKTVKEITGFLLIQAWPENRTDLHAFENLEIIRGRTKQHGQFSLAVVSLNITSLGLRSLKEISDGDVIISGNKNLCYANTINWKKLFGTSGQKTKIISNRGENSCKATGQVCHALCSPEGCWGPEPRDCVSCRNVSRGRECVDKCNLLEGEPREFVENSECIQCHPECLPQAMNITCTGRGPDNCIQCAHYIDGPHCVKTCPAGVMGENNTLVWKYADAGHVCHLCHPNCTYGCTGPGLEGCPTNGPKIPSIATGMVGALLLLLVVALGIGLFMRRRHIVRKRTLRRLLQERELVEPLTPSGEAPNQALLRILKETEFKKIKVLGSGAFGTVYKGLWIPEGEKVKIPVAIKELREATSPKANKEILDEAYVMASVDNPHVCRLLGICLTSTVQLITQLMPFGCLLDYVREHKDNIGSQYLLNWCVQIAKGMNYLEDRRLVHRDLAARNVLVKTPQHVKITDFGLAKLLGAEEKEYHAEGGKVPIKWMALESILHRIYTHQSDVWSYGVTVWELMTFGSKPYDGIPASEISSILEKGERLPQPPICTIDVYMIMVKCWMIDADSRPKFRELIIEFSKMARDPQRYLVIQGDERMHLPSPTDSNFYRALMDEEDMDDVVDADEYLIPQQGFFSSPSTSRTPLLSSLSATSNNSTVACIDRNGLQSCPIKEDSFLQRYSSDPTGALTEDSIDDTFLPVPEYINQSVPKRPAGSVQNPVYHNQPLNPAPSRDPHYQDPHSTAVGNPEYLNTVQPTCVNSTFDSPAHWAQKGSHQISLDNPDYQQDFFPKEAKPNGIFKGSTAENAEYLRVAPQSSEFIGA
Assay [8] concerns the target Follistatin-related protein 3 (Homo sapiens) (UniProt O95633). Nature of the assay: compounds binding follistatin-related protein 3 – biochemical, small-molecule microarray, 635 nm fluorescence, primary screen (AID 1105).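 Note: score merges emission near 667 nm and signal to noise per printed spot across three slides.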 The following applies: FSTL3 binding, higher = more signal.
For assay [9], the target named is Dickkopf-related protein 1 (Homo sapiens) (UniProt O94907). Put plainly: small molecules binding DKK1 protein – biochemical, small-molecule microarray, 635 nm fluorescence scan, primary screen (AID 1106).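 Note: score merges emission near 667 nm with signal to noise over three replicate slides.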 The following applies: higher = more signal.
Chain of Dickkopf-related protein 1 (Homo sapiens) (O94907 whole entry, looked up): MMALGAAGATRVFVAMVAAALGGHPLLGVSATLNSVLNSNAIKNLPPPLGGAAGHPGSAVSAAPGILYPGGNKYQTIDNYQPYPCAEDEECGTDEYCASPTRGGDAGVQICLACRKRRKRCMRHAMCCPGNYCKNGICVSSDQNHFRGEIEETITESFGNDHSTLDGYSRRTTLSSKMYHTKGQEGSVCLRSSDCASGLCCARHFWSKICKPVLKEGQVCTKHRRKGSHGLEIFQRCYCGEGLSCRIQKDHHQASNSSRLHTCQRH
Assay [10] has as its system Inhibin beta A chain (activin A). Nature of the assay: small molecules binding activin A – biochemical, small-molecule microarray, 635 nm fluorescence scan, primary screen (AID 1107).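 Note: mouse activin A protein probed at 4.33 µg/mL on printed slides; score merges bound-protein fluorescence near 667 nm with spot signal-to-noise.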 Conditions: INHBA, higher = more signal.

Chain of Follistatin-related protein 3 (Homo sapiens) (O95633 whole entry, looked up): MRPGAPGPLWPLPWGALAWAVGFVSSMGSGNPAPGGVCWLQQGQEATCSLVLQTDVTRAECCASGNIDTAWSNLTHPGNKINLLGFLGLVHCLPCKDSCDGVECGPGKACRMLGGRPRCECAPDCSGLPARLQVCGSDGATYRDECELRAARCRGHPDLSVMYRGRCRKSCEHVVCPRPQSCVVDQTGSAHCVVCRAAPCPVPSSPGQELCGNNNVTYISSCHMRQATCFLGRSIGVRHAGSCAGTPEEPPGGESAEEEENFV

Take `CCOC(=O)[C@H](Cc1ccccc1)NC(=O)CCC1CC(OC(=O)NCCc2ccc(F)cc2)CC2(CCCC(COC(=O)NCC3CCCCC3)O2)O1` (stereo not given in full): the composite z-score is 0.711 in assay [1]; -0.184 in assay [2]; -0.761 in [3]; 1.03 in assay [5]; 1.24 in assay [6]; 0.53 in [7]. The composite z-score in assay [8] was found to be 1.2; in assay [9] it was 1.33; in assay [10], 0.0408. Moreover, the z-score in assay [4] was -0.308 (inactive).
For `CO[C@@H]1COC(=O)[C@H](CCSC)NC(=O)CC=C[C@@H](C)COC(=O)[C@H](C)NC(=O)CC=C[C@H]1C`, the composite z-score in assay [1] is 0.931; in assay [2], -0.34; in assay [3] it was -0.833; in [5], 0.816; in assay [6] it was 0.856; in assay [7], 0.953. The composite z-score in assay [8] is 1.1; in assay [9], 1.19; in assay [10] it was -0.0263. Moreover, in assay [4], the z-score is 0.0885 (inactive).
Regarding `C[C@@H](ON=C1[C@H]2CCn3c(=O)n(-c4ccccc4)c(=O)n3[C@H]2[C@H](O)[C@@H]2O[C@H]12)c1cn([C@@H]2COC[C@H]2O)nn1`, the composite z-score is 0.507 in [1]; -0.235 in assay [2]; -0.511 in [3]; 0.31 in assay [5]; 0.555 in assay [6]; 0.702 in assay [7]. Moreover, the figures for the composite z-score in assay [8], in assay [9] and in [10] were 0.51, 0.446 and 0.0788, respectively. The z-score in assay [4] is 0.413 (inactive).
Regarding `CC(C)C[C@H](NC(=O)CCC1CC(OC(=O)NCc2cccc3ccccc23)CC2(CCCC(COC(=O)NCc3ccccc3)O2)O1)C(=O)NCC(c1ccccc1)c1ccccc1` (stereo not given in full), the composite z-score is 0.683 in [1]; -0.0553 in assay [2]; -0.304 in assay [3]; 1.26 in [5]; 0.91 in [6]; 0.667 in assay [7]. The results for the composite z-score in assay [8], in [9] and in assay [10] were 1.12, 0.861 and -0.156, respectively. The z-score in assay [4] was 0.536 (inactive).
As to `C[C@@H]1NC(=O)[C@@H](C)COC(=O)[C@H](C)NC(=O)[C@@H](C)COC1=O`, the composite z-score in assay [1] is 0.429; in [2] it was -0.23; in assay [3], -0.0595; in assay [5] it was 0.765; in assay [6] it was 0.642; in [7] it was 0.401. Besides, the composite z-score in assay [8] is 1.15; in [9], 0.769; in assay [10] it was -0.772. Further, the z-score in assay [4] is -1.35 (inactive).
On to `C=CC[C@@H]1C=C[C@H](ON=C[C@@H](C)[C@H](OCc2ccccc2)C(C)C)[C@@H](CO)O1`, for which the composite z-score is 1.07 in assay [1]; -0.5 in [2]; -0.353 in assay [3]; -0.483 in assay [5]; -0.363 in assay [6]; -0.852 in assay [7]. Besides, the composite z-score in assay [8] is -0.568; in [9], -0.189; in assay [10], -0.291. In assay [4], the z-score was 0.305 (inactive).
As to `C#CCCCON=C1C[C@@H](O)[C@@H](O)[C@@H]2[C@@H]3C(=O)N(CC)C(=O)[C@@H]3CC[C@@H]12`, the composite z-score was 0.254 in assay [1]; -0.129 in [2]; -0.697 in [3]; 1.18 in [5]; 0.545 in assay [6]; 0.631 in assay [7]. In addition, the values for the composite z-score in assay [8], in [9] and in assay [10] were 0.496, 0.628 and -0.236, respectively. The z-score in assay [4] is 0.401 (inactive).
As to `CCCCc1nc2c(c3c1C[C@H](C)OC3)CN(CCOc1ccccc1)CC2`, the composite z-score is 0.489 in [1]; 0.107 in [2]; -0.277 in assay [3]; 0.632 in assay [5]; 0.427 in [6]; 0.681 in assay [7]. In addition, the composite z-score in assay [8] stood at 1.27; in assay [9] it was 0.302; in assay [10], 0.765. For the same compound, the z-score in [4] is -1.21 (inactive).
For the compound `CC(CCN1CCc2nc(-c3ccccc3)c(-c3ccccc3)cc2C1)=NOC[C@@H](O)COCc1ccco1`, the composite z-score is 0.752 in [1]; -0.131 in [2]; -0.614 in assay [3]; 0.52 in assay [5]; 0.814 in assay [6]; 0.377 in assay [7]. Besides, the composite z-score in assay [8] was found to be 0.776; in assay [9], 1.08; in assay [10] it was 1.48. Further, the z-score in [4] is 0.0302 (inactive).
Consider `CC(C)(C)N1C(=O)[C@H]2[C@H]3[C@H](O)C=CC(=O)[C@@H]3CC[C@H]2C1=O`, for which the composite z-score is 0.294 in assay [1]; -0.407 in [2]; -0.428 in assay [3]; 0.429 in [5]; 0.695 in assay [6]; 0.437 in [7]. The composite z-score in [8] is 0.711; in assay [9] it was 0.715; in assay [10], -0.214. Also, the z-score in [4] is -0.128 (inactive).
Regarding `CCc1cc2c(nc1CC)CCN(CCC(C)=NO[C@H](C)c1cn([C@@H]3COC[C@H]3O)nn1)C2`, the composite z-score was 0.346 in assay [1]; -0.156 in assay [2]; -0.334 in assay [3]; 0.189 in assay [5]; 0.229 in [6]; 0.545 in assay [7]. The composite z-score in [8] is 0.433; in assay [9], 0.611; in assay [10], 0.468. Moreover, the z-score in assay [4] is 0.212 (inactive).
For the compound `CCOC(=O)NN=C1C[C@@H](O)[C@@H](O)[C@@H]2[C@@H]3C(=O)N(c4ccc(F)cc4F)C(=O)[C@@H]3CC[C@@H]12`, the composite z-score in [1] is 0.468; in assay [2], -0.132; in assay [3], -0.364; in assay [5], 0.478; in assay [6], 0.364; in [7], 0.527. For the same compound, the composite z-score worked out at 0.659 in [8], 0.462 in assay [9] and 0.18 in [10]. Besides, the z-score in assay [4] is 0.428 (inactive).
For the compound `COC(=O)CC=C[C@@H](C)[C@@H](C=NO[C@@H](C)c1cn([C@H](CO)Cc2ccccc2)nn1)NS(=O)(=O)c1ccc(C)cc1`, the composite z-score was 1.18 in assay [1]; -0.0838 in [2]; -0.668 in assay [3]; 0.582 in [5]; 0.252 in assay [6]; 0.519 in [7]. In addition, the values for the composite z-score in [8], in [9] and in assay [10] were 0.449, 0.47 and 0.408, respectively. Besides, the z-score in assay [4] is -0.83 (inactive).
With `COc1cccc([C@H]2Oc3ccc(OC)cc3C(=NOC[C@@H](O)COCc3ccco3)[C@@H]2O)c1`, the composite z-score in assay [1] was -0.12; in assay [2] it was -0.644; in [3] it was -0.798; in [5], -0.0458; in assay [6] it was -0.754; in assay [7], -1.44. Also, the composite z-score in assay [8] is -1.3; in [9], 0.13; in [10], 1.29. In addition, the z-score in assay [4] was -0.469 (inactive).
As for `CCOC(=O)[C@H](CC(C)C)NC(=O)CCC1CC(OC(=O)NCc2cccc3ccccc23)CC2(CCCC(COC(=O)NCCc3ccc(Cl)cc3)O2)O1` (stereo not given in full), the composite z-score was 0.409 in assay [1]; -0.0738 in assay [2]; -0.406 in [3]; 0.365 in [5]; 0.355 in assay [6]; 0.681 in assay [7]. Also, the composite z-score in assay [8] was 0.726; in assay [9], 0.323; in assay [10], -0.293. Besides, the z-score in [4] is -1.18 (inactive).
On to `CCN1C(=O)[C@H]2[C@H]3[C@H](O)[C@H](O)CC(=O)[C@H]3CC[C@H]2C1=O`, for which the composite z-score in assay [1] was 0.519; in assay [2], -0.106; in assay [3], -0.721; in assay [5], 0.406; in assay [6], 0.713; in assay [7] it was 0.371. Moreover, the composite z-score was 0.396 in assay [8], 0.776 in [9] and -0.249 in assay [10]. For the same compound, the z-score in assay [4] was 0.691 (inactive).
Turning to `Cc1cc2c(nc1C)CCCN2CC(O)CN1CCCc2nc(C)c(C)cc21`, the composite z-score in assay [1] was 0.264; in [2], 0.125; in [3], 0.258; in [5], 0.92; in [6] it was 0.388; in [7] it was 0.36. Moreover, the composite z-score in [8] amounted to 0.552; in assay [9], 0.536; in assay [10], 1.17. Besides, in assay [4], the z-score was -0.153 (inactive).
`CC(C)CON=C1C[C@@H](O)[C@@H](O)[C@@H]2[C@@H]3C(=O)N(C4CCCCC4)C(=O)[C@@H]3CC[C@@H]12`: the composite z-score was 1.17 in assay [1]; -0.22 in [2]; -0.198 in assay [3]; -0.0852 in assay [5]; -0.925 in assay [6]; -0.305 in assay [7]. The composite z-score in [8] is -0.504; in assay [9] it was -0.607; in assay [10], -0.164. In addition, in assay [4], the z-score was 0.353 (inactive).
